Experimental data: PubChem BioAssay
Several values for one entry are separate records, joined by “and”; a condition that tells them apart may be missing. Identical values can stand only once. Activity calls are given as the source filed them.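 Rule for the calls, unless noted: active = compounds whose cell count with miR-34 switched on is under 0.7 times the count with it off; inactive = the rest.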

How the values were obtained:
[1] = liver-stage malaria parasite growth inhibition, primary screen, cell-based, HepG2, luciferase luminescence, HepG2 viability (AID 624349; in the data active = parasite load remaining mostly below about 12%, no sharp cut-off; inactive = mostly above about 10%;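 note: 100% = mean of DMSO negative control wells on the same plate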); conditions: P. berghei liver stage in HepG2, luciferase luminescence, concentration not given here; parasite load remaining: stronger effect = lower value; viability: measured here: HepG2 viability without parasites
[2] = sensitizers of A549 cells to miR-34 induction, primary screen, imaging, A549 dox-inducible miR-34, nuclei and caspase counts (AID 1347080); conditions: A549 miR-34 inducible, Hoechst nuclei count, 48 h
[3] = survival rescue of mitochondrial mutant cells in low glucose, primary screen, MELAS cybrids, Rieske KO mouse fibroblasts, CellTiter-Glo (AID 1508586;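 active = mean z-score across replicates of 1.96 or higher in either the MELAS or the Rieske mutant cell line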;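 note: z relative to plate mean and SD of compound and empty wells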)
[4] = viability rescue of complex I mutant cybrids, primary screen, cell-based, galactose medium, ATP luminescence (AID 1645843;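 active = z-score of at least 1.8 in each of two replicates, scored against plate mean and spread of sample wells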;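 note: positive z means more ATP and so rescue of galactose-driven cybrid death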); conditions: complex I mutant cybrid cells, 72 h, stronger effect = higher value
[5] = hESC survival regulators, cell-based (AID 493140; call rule not given here;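 note: cells exposed to compounds for four days before counting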); conditions: human embryonic stem cell survival screen; stronger effect = higher value
[6] = stronger effect = lower value, cell number ratio, induced over uninduced
[7] = measured here: relative caspase fold change +Dox/-Dox
[8] = measured here: total cells with miR-34 induction, stronger effect = lower value
[9] = measured here: total cells without miR-34 induction
[10] = MELAS cybrid survival, CellTiter-Glo 48 h, stronger effect = higher value
[11] = Rieske KO mouse fibroblast survival, CellTiter-Glo 72 h

Compound	parasite load remaining [1]	viability [1]	fold change [2, 6]	fold change [2, 7]	cell count [2, 8]	cell count [2, 9]	z-score [3, 10]	z-score [3, 11]	z-score [4]	survival [5]
CN1C[C@H](C(=O)N[C@]2(C)O[C@@]3(O)[C@@H]4CCCN4C(=O)[C@H](Cc4ccccc4)N3C2=O)CC2c3cccc4[nH]cc(c34)C[C@H]21 (stereo partly drawn)	81.9% (inactive) and 39.4% (inactive)	69.3% and 96.5%	0.973 (inactive) and 0.855 (inactive)	1.1 and 1.21	7780 and 9120	8000 and 10700	-0.956 (inactive)	-0.402	0.325 (inactive)	
C[C@H](C(=O)O)c1cccc(C(=O)c2ccccc2)c1	42.4% (inactive)	93%	0.744 (inactive)	1.59	7940	10700	-0.319 (inactive)	-0.518	0.4 (inactive)	115 (inactive)
COc1ccc(C(=O)/C(Br)=C\C(=O)O)cc1	25.4% (inactive)	107%	0.888 (inactive)	1.39	9940	11200	-0.188 (inactive)	-0.289	-0.925 (inactive)	
C=C1/C(=C/C=C2/CCC[C@]3(C)[C@@H]([C@H](C)CCCC(C)C)CC[C@@H]23)C[C@@H](O)C[C@@H]1O	43.3% (inactive)	115%	0.847 (inactive)	0.894	8220	9710	0.628 (inactive) and 0.37 (inactive)	0.674 and -0.198	-2.23 (inactive)	
CC(C)C[C@H](NC(=O)[C@@H](Cc1c[nH]c2ccccc12)NC(=O)[C@H](Cc1ccc(O)cc1)NC(=O)[C@H](CO)NC(=O)[C@H](Cc1c[nH]c2ccccc12)NC(=O)[C@H](Cc1cnc[nH]1)NC(=O)[C@@H]1CCC(=O)N1)C(=O)N[C@@H](CCCN=C(N)N)C(=O)N1CCC[C@H]1C(=O)NCC(N)=O	20.9% (inactive)	68.5%	0.921 (inactive)	1.16	9400	10200	0.161 (inactive)	-0.118	0.68 (inactive)	
CNC(=C[N+](=O)[O-])NCCSCc1csc(CN(C)C)n1			0.834 (inactive) and 1.04 (inactive)	1.65 and 0.659	8750 and 8440	10500 and 8100	-0.241 (inactive)	-0.0279	0.825 (inactive)	4.67 (inactive)
CC[C@H]1OC(=O)[C@H](C)[C@@H](O[C@H]2C[C@@](C)(OC)[C@@H](O)[C@H](C)O2)[C@H](C)[C@@H](O[C@@H]2O[C@H](C)C[C@H](N(C)C)[C@H]2O)C(C)(O)C[C@@H](C)CN(C)[C@H](C)[C@@H](O)[C@]1(C)O (stereo partly drawn)	18.4% (inactive)	65.5%	0.876 (inactive)	1.13	9530	10900	-0.337 (inactive) and 0.0634 (inactive)	-0.912 and -0.719	0.015 (inactive)	
